According to PubChem BioAssay (EPA / NIEHS):
Where “and” joins values, the source holds several entries; their conditions need not be identical. Equal entries are not always repeated. The source holds several records for some structures; these can differ, active in one and inactive in another. Calls of active or inactive are those of the source. The calls were made as follows: active = hit-call score of the fitted dose curve at least 0.9, where 1 is the maximum; inactive = score below 0.9.

Key:
[1] = target: Transcription factor E2F1 (Homo sapiens) (UniProt Q01094); assay: ATG_E2F_CIS: Attagene CIS-FACTORIAL HepG2 Assay for human E2F Transcription Factor 1 (AID 2282935); settings: HepG2 Attagene cis-reporter, E2F reporter RNA transcripts; actives raise or lower the signal
Procedure, shortened: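 In this cis-factorial format, endogenous factor activity drives transfected reporters in HepG2; transcripts collected at 24 h are quantified by fluorescence after RT-PCR and capillary separation.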

[2] = ATG_E_Box_CIS: Attagene CIS-FACTORIAL HepG2 Assay for human Enhancer Box (E-box) (AID 2282936); settings: HepG2 E-box cis-reporter transcription, actives raise or lower the signal
Procedure, shortened: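 Measured 24 h post-dosing in HepG2 cells transfected with multiple cis-regulated reporter units, signal being reporter mRNA induction detected by fluorescent RT-PCR with capillary electrophoresis; gain or loss fitted against DMSO.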

[3] = ATG_M_61_CIS: Attagene CIS-FACTORIAL HepG2 Assay for M61 Transcription Factor (Internal Marker) (AID 2282937); settings: HepG2 Attagene CIS-FACTORIAL M61 internal marker reporter; actives raise or lower the signal
Procedure, shortened: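 HepG2 cells transiently transfected with multiplexed cis-promoter reporter units reporting endogenous transcription factor activity, measured 24 h after dosing. Reporter mRNA quantified by RT-PCR and capillary electrophoresis; bidirectional fit against DMSO baseline.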

[4] = ATG_EGR_CIS: Attagene CIS-FACTORIAL HepG2 Assay for human Early Growth Response 1 (EGR1) (AID 2282938); settings: HepG2 Attagene CIS-FACTORIAL EGR reporter mRNA; actives raise or lower the signal
Procedure, shortened: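 HepG2 cells transiently transfected with cis-element-driven multiplexed reporter units, dosed for 24 h. EGR1-element reporter mRNA quantified by RT-PCR, 6-FAM labelling, HpaI digestion and capillary electrophoresis; bidirectional fit versus DMSO.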

[5] = ATG_M_19_CIS: Attagene CIS-FACTORIAL HepG2 Assay for M19 Transcription Factor (Internal Marker) (AID 2282939); settings: HepG2 Attagene CIS-FACTORIAL M19 internal marker reporter; actives raise or lower the signal
Procedure, shortened: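 Signals come from fluorescence of labelled reporter-specific PCR fragments resolved by capillary electrophoresis, following 24 h treatment of HepG2 cells transfected with cis-promoter reporter units; activity was fitted in both directions relative to DMSO.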

[6] = ATG_ERE_CIS: Attagene CIS-FACTORIAL HepG2 Assay for Estrogen Response Element (ERE) (AID 2282940); settings: HepG2 ERE cis-reporter, Attagene RNA transcript; actives raise or lower the signal
Procedure, shortened: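 Fluorescence of capillary-separated, FAM-labelled reporter cDNA fragments indicates reporter mRNA levels in HepG2 cells exposed to chemicals for 24 h. Transient transfection with cis-regulated units; data fitted in both directions against DMSO.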

[7] = ATG_Ets_CIS: Attagene CIS-FACTORIAL HepG2 Assay for human Erythroblast Transformation Specific (ETS) (AID 2282941); settings: HepG2 ETS cis-reporter transcription, actives raise or lower the signal
Procedure, shortened: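 Bidirectional fit versus DMSO of reporter mRNA signal, detected by RT-PCR and capillary electrophoresis in HepG2 cells transiently transfected with cis-element reporters and dosed 24 h.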

[8] = target: Hepatocyte nuclear factor 3-beta (Homo sapiens) (UniProt Q9Y261); assay: ATG_FoxA2_CIS: Attagene CIS-FACTORIAL HepG2 Assay for human Forkhead box A2 (FOXA2) (AID 2282942); settings: HepG2 cis-reporter transcription factor activity, 24 h; actives raise or lower the signal
Procedure, shortened: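 HepG2 transiently transfected with a multiplexed cis-promoter reporter library read endogenous FOXA2 activity. After 24 h compound exposure, reporter mRNA was quantified by RT-PCR, HpaI digestion and capillary electrophoresis. Bidirectional fit against DMSO.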

[9] = ATG_FoxO_CIS: Attagene CIS-FACTORIAL HepG2 Assay for human Forkhead box O (FoxO) (AID 2282943); settings: HepG2 Attagene cis-reporter, FoxO element, mRNA; actives raise or lower the signal
Procedure, shortened: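 Values reflect reporter mRNA induction or loss in HepG2 cells 24 h post-dosing, fitted bidirectionally with DMSO as negative control and baseline. Detection used RT-PCR and fluorescence capillary electrophoresis.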

[10] = ATG_GATA_CIS: Attagene CIS-FACTORIAL HepG2 Assay for human GATA Binding Protein (AID 2282944); settings: HepG2 GATA cis-element reporter, Attagene multiplex mRNA; actives raise or lower the signal
Procedure, shortened: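 After transfecting HepG2 cells with multiple cis-regulated reporter units, chemicals are dosed for 24 h; isolated RNA undergoes RT-PCR and fluorescent labeling before capillary electrophoresis, with activity expressed against DMSO.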

[11] = ATG_GLI_CIS: Attagene CIS-FACTORIAL HepG2 Assay for human Zinc Finger Protein GLI1 (AID 2282945); settings: HepG2, Attagene cis-factorial reporter mRNA, GLI element; actives raise or lower the signal
Procedure, shortened: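 HepG2 cells transiently transfected with cis-promoter multiplexed reporter units report endogenous transcription factor activity. After 24 h chemical exposure, reporter mRNA was quantified by RT-PCR, 6-FAM labelling, HpaI digestion and capillary electrophoresis, with bidirectional fitting against DMSO.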

[12] = target: Bile acid receptor (Homo sapiens) (UniProt Q96RI1); assay: ATG_IR1_CIS: Attagene CIS-FACTORIAL HepG2 Assay for human Nuclear Receptor Subfamily 1 Group H Member 4 (NR1H4), IR1 submotif (AID 2282946); settings: IR1 reporter transcription, actives raise or lower the signal
Procedure, shortened: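 Readout: reporter transcript levels by RT-PCR with fluorescent capillary electrophoresis, from HepG2 cells transiently transfected with multiplexed cis-regulated reporters and dosed 24 h. Gain- or loss-of-signal fitted versus DMSO negative control.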

[13] = ATG_GRE_CIS: Attagene CIS-FACTORIAL HepG2 Assay for human Glucocorticoid Response Elements (GRE) (AID 2282947); settings: HepG2 GRE cis-reporter, Attagene multiplex mRNA; actives raise or lower the signal
Procedure, shortened: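 HepG2, transient cis-reporter transfection, 24 h. Reporter mRNA: RT-PCR then CE, fluorescence. Fit both directions vs DMSO.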

[14] = ATG_ISRE_CIS: Attagene CIS-FACTORIAL HepG2 Assay for human Interferon Regulatory Factor 1 (IRF1) binding to an Interferon-Stimulated Response Element (ISRE) (AID 2282948); settings: HepG2 ISRE cis-reporter (Attagene), mRNA transcription readout; actives raise or lower the signal
Procedure, shortened: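 Uses HepG2 liver cells transfected with cis-regulated reporters and measures mRNA 24 h post-dosing through RT-PCR, primer-extension labelling and capillary electrophoresis, with DMSO as negative control.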

[15] = ATG_M_32_CIS: Attagene CIS-FACTORIAL HepG2 Assay for M32 Transcription Factor (Internal Marker) (AID 2282949); settings: HepG2 Attagene cis-factorial M32 reporter, mRNA; actives raise or lower the signal;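 also: background control marker of the multiplexed CIS panel rather than a real target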
Procedure, shortened: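 Transient MRTU transfection of HepG2; 24 h compound treatment; TriZol RNA, oligo(dT) RT, reporter PCR, 6-FAM primer extension, HpaI cut, CE. Gain/loss of signal vs DMSO.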

[16] = ATG_M_06_CIS: Attagene CIS-FACTORIAL HepG2 Assay for M06 Transcription Factor (Internal Marker) (AID 2282950); settings: HepG2 Attagene CIS-FACTORIAL M06 internal marker reporter; actives raise or lower the signal
Procedure, shortened: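 HepG2 liver cells, 24 h exposure. Reporter transcripts from transfected cis-element constructs quantified by RT-PCR/capillary electrophoresis fluorescence. Bidirectional curve fit against DMSO.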

[17] = target: Hypoxia-inducible factor 1-alpha (Homo sapiens) (UniProt Q16665); assay: ATG_HIF1a_CIS: Attagene CIS-FACTORIAL HepG2 Assay for human Hypoxia Inducible Factor 1 (HIF1A) (AID 2282951); settings: HepG2 Attagene cis-factorial HIF1a reporter transcription; actives raise or lower the signal
Procedure, shortened: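 HepG2 cells transiently transfected with multiple cis-regulated reporter transcription units measure endogenous transcription factor activity. After 24 h exposure, reporter mRNA is quantified by RT-PCR with 6-FAM labelling, HpaI digestion and capillary electrophoresis. Bidirectional fitting against DMSO.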

[18] = target: Hepatocyte nuclear factor 6 (Homo sapiens) (UniProt Q9UBC0); assay: ATG_HNF6_CIS: Attagene CIS-FACTORIAL HepG2 Assay for human Hepatocyte Nuclear Factor 6 (HNF6) (AID 2282952); settings: HepG2 Attagene cis-factorial HNF6 reporter transcription; actives raise or lower the signal
Procedure, shortened: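 Using cis-element reporters in HepG2 liver cells, the assay tracks endogenous factor-driven transcription 24 h post-dosing. Signal comes from 6-FAM-labelled, HpaI-digested RT-PCR fragments, with gain or loss scored against DMSO.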

[19] = target: Heat shock factor protein 1 (Homo sapiens) (UniProt Q00613); assay: ATG_HSE_CIS: Attagene CIS-FACTORIAL HepG2 Assay for human Heat Shock Transcription Factor 1 (HSE) (AID 2282953); settings: HepG2 HSE cis-reporter, Attagene RNA transcription; actives raise or lower the signal
Procedure, shortened: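 Endogenous transcription factor activity captured via cis-promoter reporter units transfected into HepG2; treatment lasted 24 h. Fluorescence intensity of reporter fragments analysed with bidirectional curve fitting, DMSO baseline.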

[20] = ATG_MRE_CIS: Attagene CIS-FACTORIAL HepG2 Assay for human Metal Responsive Element (MRE) (AID 2282954); settings: HepG2 MRE cis-reporter transcription, Attagene multiplex; actives raise or lower the signal
Procedure, shortened: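 Readout: capillary electrophoresis of 6-FAM-labelled, HpaI-digested RT-PCR reporter products. System: HepG2 cells carrying transient multiplexed cis reporters, dosed 24 h. Analysis: bidirectional fit, DMSO baseline.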

Measured: AC50

Sequence of Hypoxia-inducible factor 1-alpha (Homo sapiens) (Q16665 whole entry, looked up): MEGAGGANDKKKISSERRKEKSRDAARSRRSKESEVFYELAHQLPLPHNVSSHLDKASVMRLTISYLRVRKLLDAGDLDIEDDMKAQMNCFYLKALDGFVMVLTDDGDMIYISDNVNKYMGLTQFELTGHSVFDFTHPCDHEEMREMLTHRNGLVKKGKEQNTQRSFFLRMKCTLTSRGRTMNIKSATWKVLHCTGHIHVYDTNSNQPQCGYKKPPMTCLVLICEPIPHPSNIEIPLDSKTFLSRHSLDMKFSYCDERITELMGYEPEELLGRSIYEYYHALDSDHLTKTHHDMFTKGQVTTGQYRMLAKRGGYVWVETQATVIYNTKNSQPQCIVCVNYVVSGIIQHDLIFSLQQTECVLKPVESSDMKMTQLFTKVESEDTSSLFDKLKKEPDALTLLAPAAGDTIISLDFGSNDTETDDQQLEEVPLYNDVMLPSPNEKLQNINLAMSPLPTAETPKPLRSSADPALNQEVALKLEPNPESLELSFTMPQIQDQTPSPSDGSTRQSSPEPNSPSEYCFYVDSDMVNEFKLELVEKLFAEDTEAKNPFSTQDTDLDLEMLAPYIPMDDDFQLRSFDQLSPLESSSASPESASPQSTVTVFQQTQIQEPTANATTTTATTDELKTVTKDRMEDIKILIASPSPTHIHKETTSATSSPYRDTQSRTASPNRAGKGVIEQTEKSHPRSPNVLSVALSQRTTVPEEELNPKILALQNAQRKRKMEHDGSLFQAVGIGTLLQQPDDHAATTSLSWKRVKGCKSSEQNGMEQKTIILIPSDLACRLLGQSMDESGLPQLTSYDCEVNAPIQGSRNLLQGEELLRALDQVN
Sequence of Transcription factor E2F1 (Homo sapiens) (Q01094 whole entry, looked up): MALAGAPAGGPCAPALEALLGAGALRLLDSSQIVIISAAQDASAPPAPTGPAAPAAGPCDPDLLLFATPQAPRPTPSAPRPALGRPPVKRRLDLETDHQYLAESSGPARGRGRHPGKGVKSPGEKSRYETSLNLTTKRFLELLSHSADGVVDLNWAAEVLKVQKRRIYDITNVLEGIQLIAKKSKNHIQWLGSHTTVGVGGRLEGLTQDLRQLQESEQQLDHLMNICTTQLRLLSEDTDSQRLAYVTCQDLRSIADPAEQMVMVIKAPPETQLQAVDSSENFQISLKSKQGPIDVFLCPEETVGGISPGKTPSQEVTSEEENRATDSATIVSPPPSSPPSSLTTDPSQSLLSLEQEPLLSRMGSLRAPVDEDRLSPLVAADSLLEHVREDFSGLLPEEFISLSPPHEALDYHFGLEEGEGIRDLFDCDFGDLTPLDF
Sequence of Bile acid receptor (Homo sapiens) (Q96RI1 whole entry, looked up): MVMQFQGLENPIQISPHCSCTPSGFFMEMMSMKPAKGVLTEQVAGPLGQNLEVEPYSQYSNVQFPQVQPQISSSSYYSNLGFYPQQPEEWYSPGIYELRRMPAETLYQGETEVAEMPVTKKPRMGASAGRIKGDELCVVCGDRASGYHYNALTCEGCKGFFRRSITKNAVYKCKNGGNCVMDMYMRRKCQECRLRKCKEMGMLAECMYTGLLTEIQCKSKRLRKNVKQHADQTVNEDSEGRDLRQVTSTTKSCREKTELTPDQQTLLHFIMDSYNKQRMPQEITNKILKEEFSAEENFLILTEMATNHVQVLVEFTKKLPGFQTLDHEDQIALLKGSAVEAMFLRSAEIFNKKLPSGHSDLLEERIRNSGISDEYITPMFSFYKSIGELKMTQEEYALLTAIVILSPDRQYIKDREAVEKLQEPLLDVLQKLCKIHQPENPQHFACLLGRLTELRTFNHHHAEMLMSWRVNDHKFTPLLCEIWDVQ
Sequence of Heat shock factor protein 1 (Homo sapiens) (Q00613 whole entry, looked up, the tested form may be a part): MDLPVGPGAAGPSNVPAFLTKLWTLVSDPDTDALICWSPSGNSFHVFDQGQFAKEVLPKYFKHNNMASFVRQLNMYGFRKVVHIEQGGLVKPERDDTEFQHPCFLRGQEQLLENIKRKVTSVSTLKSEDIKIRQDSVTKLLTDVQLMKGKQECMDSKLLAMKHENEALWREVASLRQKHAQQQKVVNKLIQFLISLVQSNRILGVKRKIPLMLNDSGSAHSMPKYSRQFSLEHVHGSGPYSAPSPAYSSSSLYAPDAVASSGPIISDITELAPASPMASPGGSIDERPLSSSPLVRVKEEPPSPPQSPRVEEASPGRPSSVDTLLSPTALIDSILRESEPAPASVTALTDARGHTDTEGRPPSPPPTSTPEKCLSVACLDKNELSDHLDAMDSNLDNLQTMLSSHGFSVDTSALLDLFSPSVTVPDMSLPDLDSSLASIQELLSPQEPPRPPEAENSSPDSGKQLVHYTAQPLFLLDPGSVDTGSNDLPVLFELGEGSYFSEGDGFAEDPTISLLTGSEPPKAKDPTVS
Sequence of Hepatocyte nuclear factor 3-beta (Homo sapiens) (Q9Y261 whole entry, looked up): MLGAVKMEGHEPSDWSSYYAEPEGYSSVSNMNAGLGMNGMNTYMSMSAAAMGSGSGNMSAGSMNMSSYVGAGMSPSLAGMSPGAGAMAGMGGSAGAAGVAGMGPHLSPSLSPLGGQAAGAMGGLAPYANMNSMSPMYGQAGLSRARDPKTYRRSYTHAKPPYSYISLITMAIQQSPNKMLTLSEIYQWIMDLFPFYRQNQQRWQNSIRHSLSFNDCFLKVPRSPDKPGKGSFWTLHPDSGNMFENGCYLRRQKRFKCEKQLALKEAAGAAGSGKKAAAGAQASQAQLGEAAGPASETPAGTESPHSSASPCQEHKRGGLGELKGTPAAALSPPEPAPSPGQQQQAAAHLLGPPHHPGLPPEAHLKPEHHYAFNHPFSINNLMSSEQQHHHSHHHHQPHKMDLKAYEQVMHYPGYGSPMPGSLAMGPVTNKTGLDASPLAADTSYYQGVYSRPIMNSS
Sequence of Hepatocyte nuclear factor 6 (Homo sapiens) (Q9UBC0 whole entry, looked up, the tested form may be a part): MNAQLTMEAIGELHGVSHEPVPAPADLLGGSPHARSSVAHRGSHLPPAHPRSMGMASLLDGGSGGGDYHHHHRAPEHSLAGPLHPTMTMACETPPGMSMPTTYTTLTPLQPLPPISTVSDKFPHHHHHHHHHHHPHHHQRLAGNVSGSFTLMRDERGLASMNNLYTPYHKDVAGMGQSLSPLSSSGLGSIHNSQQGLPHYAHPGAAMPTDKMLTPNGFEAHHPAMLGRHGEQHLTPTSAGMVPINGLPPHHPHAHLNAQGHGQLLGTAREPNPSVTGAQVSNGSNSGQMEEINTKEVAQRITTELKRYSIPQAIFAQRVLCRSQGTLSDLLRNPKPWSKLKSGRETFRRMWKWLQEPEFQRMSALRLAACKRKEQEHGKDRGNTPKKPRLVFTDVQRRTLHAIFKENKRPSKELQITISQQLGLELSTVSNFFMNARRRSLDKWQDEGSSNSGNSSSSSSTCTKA

CC(C)(C)C(O)/C(=C\c1ccc(Cl)cc1Cl)n1cncn1 (centres undefined)
active: [20] 5 µM
inactive: all other assays above

N#Cc1c(Cl)c(Cl)c(Cl)c(C#N)c1Cl
inactive: all assays above

O=C1c2ccccc2C(=O)N1SC(Cl)(Cl)Cl
not listed: [13]
inactive: all other assays above

Oc1ccc(Cl)cc1Cc1ccccc1
active: [2] 11.1 µM | [4] 14.9 µM | [7] 16.3 µM | [9] 20.4 µM | [10] 20.2 µM | [11] 16.4 µM | [19] 17.3 µM | [20] 16 µM
inactive: [1] | [2] | [3] | [4] | [5] | [7] | [8] | [9] | [10] | [11] | [13] | [14] | [15] | [16] | [17] | [18] | [19] | [20]

COC(=O)c1ccccc1S(=O)(=O)NC(=O)N(C)c1nc(C)nc(OC)n1
inactive: all assays above

O=[N+]([O-])/N=C1\NCCN1Cc1ccc(Cl)nc1
inactive: all assays above

COC(=O)c1ccccc1CS(=O)(=O)NC(=O)Nc1nc(OC)cc(OC)n1
active: [2] 125 µM
inactive: [1] | [2] | [3] | [4] | [5] | [6] | [7] | [8] | [9] | [10] | [11] | [12] | [13] | [14] | [15] | [16] | [17] | [18] | [19] | [20]

O=S(=O)(O)C(F)(F)C(F)(F)C(F)(F)C(F)(F)C(F)(F)C(F)(F)C(F)(F)C(F)(F)F
active: [1] 128 µM and 48.9 µM | [2] 134 µM | [4] 102 µM | [5] 153 µM | [7] 56.1 µM and 233 µM | [9] 143 µM and 58.9 µM and 223 µM | [10] 44.4 µM | [15] 53.6 µM | [17] 84 µM | [18] 24.7 µM and 208 µM and 272 µM | [19] 182 µM and 54.8 µM
inactive: [1] | [2] | [3] | [4] | [5] | [7] | [8] | [9] | [10] | [11] | [14] | [15] | [16] | [17] | [18] | [19] | [20]

CNC(=O)/C=C(\C)OP(=O)(OC)OC
inactive: all assays above

CCC(C)(C)C(=O)OC1=C(c2ccc(Cl)cc2Cl)C(=O)OC12CCCCC2
active: [7] 1.69 µM
inactive: all other assays above

COc1nn(CSP(=S)(OC)OC)c(=O)s1
active: [6] 24.8 µM
inactive: all other assays above
